Drawing on ChEMBL document CHEMBL4513216, “Probing the Open Global Health Chemical Diversity Library for Multistage-Active Starting Points for Next-Generation Antimalarials” (ACS Infect Dis, 2020), this text covers INHIBITION for 107 compounds.

The campaign covered roughly 69,000 compounds. About 8,600 (12%) showed an effect of 50% or more. This is one part of a sample in which strong results are shown more often than they occur.

The test system of this assay is Plasmodium berghei. As to the kind of experiment: Screen against P. berghei liver stage (PbLuc), transformed with Luciferase, at 10uM. Particulars: tested at 10 uM. Format: functional, HepG2.
Take `CCOCCC1(CNC(=O)c2ccncc2Cl)CCC1`: the INHIBITION was 20.4%.

For `CN(CC(O)COc1ccc(C(F)(F)F)cc1)C(=O)Nc1nncs1` (configuration not stated), the INHIBITION was -0.87%. The value for `NCCc1cccc(CN2CCN(c3cccc(Cl)c3)C(=O)C2)c1` was 50.5%; that for `c1ccc2c(Cc3nnc([C@H]4CCN(C5CCOCC5)C4)o3)c[nH]c2c1` was 56.1%.

As for `Cc1nc(CN(C)C2CCN(CC3CCCCC3)C2)no1` (configuration not stated), the INHIBITION was 63.4%. The value for `CN(CCO)C1CCN(c2ncc3c(n2)CCN3c2ccccc2)CC1` was 22.3%. The value for `Cc1ccc(-c2nc(CN3C[C@@H](C)NC[C@@H]3C)c(C)o2)s1` was 50.4%; that for `O=C(Cc1csc(-c2ccsc2)n1)N1CCN(c2cnccn2)CC1` was -40.2%; that for `CC(=O)c1cc(CN2CCCC23CCN(c2ccccn2)CC3)cs1` was 12.7%. The value for `CCn1cnnc1CCNS(=O)(=O)N1CCCC1c1ccco1` (configuration not stated) was 27.7%. With `CSc1ccc(CNC(=O)Cc2c(C)n[nH]c2C)cc1`, the INHIBITION is given as 21.8%. With `CN(C)CCN(C)C(=O)c1cn(CC2CCCCC2)nn1`, the INHIBITION is reported as -9.54%. Turning to `O[C@@]1(CNCC2(Cn3ccnc3)CC2)CCCN2CCCC[C@@H]21`, the INHIBITION stood at -6.39%. With `N#Cc1cccc(CN(CC(=O)N2CCCC2)CC2CCCO2)c1` (configuration not stated) the figure was -4.91%; with `COc1ccc(C2OC(COc3ccccc3Br)=NN2C(C)=O)cc1` (configuration not stated), -52.1%; with `O=C(c1cnco1)N1C[C@@H](O)[C@H](Oc2cccc(F)c2)C1`, 5.11%.

In the case of `O=C(NC1CCCCC1)NC1CCCc2c1cnn2CCO` (configuration not stated), the INHIBITION is recorded as -9.93%. The value for `Cn1cnc2c1C(C(=O)N1CCOCC1)N(C(=O)c1ccccc1)CC2` (configuration not stated) was -31.6%; that for `CC(C)COC(=O)N1CCN(C(=O)c2ccc3nccn3c2)CC1` was 50.1%.

With `O=C(O)c1ncccc1N1CCCCC1`, the INHIBITION is 6.83%. On to `COc1ccc(Cn2c(C3CCNCC3)cc3cccnc32)cc1`, for which the INHIBITION was 36.8%. With `Cc1nc(CCCNC(=O)Nc2ccc(F)cc2F)n[nH]1` the figure was 56.5%; with `CN1CCN(C2CCN(CCOc3ccc(Cl)cc3)CC2)C1=O`, 36.1%. For the compound `COCCNC(=O)C(C)n1nc(-c2ccco2)cc(N)c1=O` (configuration not stated), the INHIBITION amounted to 42.6%. The value for `COc1c(CNCCc2c[nH]c3ccccc23)c(C)nn1C` was 30.1%. With `COCCN1CCC(C(=O)N(C)Cc2c[nH]c3ccc(C)cc23)C1` (configuration not stated) the figure was 39.9%.

As to `CC(CCc1ccc(F)c(F)c1)NS(=O)(=O)Cc1ccon1` (configuration not stated), the INHIBITION was found to be 53.5%. As for `Cc1ccc(S(=O)(=O)N2CC[C@H]3CO[C@H](CN(C)C)[C@H]3C2)cc1`, the INHIBITION is given as 32.2%. The value for `Cc1nc(C)n(CC2CCCCN2CC(=O)N(C)Cc2ccco2)n1` (configuration not stated) was 28.6%; that for `COc1ccc(CN2CCc3c(nc(-c4ccccn4)[nH]c3=O)C2)cc1` was -11.7%. For the compound `Cc1noc(C)c1CN1C[C@H](OCc2ccncc2)[C@H]2OCCC[C@H]21`, the INHIBITION is reported as -10.3%. With `O=S(=O)(c1ccc(F)cc1)n1cc(Cl)cn1` the figure was 51%; with `COc1ccccc1-c1ccc(C2CCCN(C(C)=O)C2)nc1` (configuration not stated), 19.4%; with `CCN(C(C)=O)c1nc(CN2CCCC2Cn2cncn2)cs1` (configuration not stated), -6.44%. In the case of `CCc1cc(N(C)Cc2ccncn2)n2nccc2n1`, the INHIBITION is given as 10.4%. With `Cc1cnc(N2C[C@@H]3CCN(CC(=O)N(C)C)C(=O)[C@H]3C2)nc1` the figure was -61.9%; with `c1ccc2c(Cc3nnc([C@H]4CCN(C5CCC5)C4)o3)c[nH]c2c1`, -4.88%; with `CC(C)CC(Cc1cccc(Br)c1)C(=O)O` (configuration not stated), 65.4%. The value for `CNc1cc(C)nc(N2C[C@@H](C(=O)O)[C@H](C3CC3)C2)n1` was 38.6%; that for `CCc1noc(CCCC(=O)N2CCCC(c3ccn[nH]3)C2)n1` (configuration not stated) was 42.8%. The value for `CCOc1ccnc(N2CCN(C(=O)c3ccc(OC)cc3)CC2)n1` was 31.9%; that for `Cc1cnn(CC2CCCN2Cc2nc3ccccc3c(=O)[nH]2)c1` (configuration not stated) was 26.4%.

For `c1cc(CN2CCO[C@H]3[C@H](OCCN4CCCC4)CC[C@@H]32)ccn1`, the INHIBITION was 38.2%.

With `Cc1nnc([C@]23COC[C@H]2CN(Cc2cnn(C)c2)C3)o1`, the INHIBITION was 23.1%. With `CCc1noc(C(C)N2CCN(S(=O)(=O)N3CCCC3)CC2)n1` (configuration not stated) the figure was -11.4%; with `O=C(C1CC1)N1CCC2(CC1)COCCN2Cc1ccc(F)cc1`, 68.4%. With `COc1ccc(CN2CC[C@H]3[C@H](CO[C@H]3CNC(=O)N(C)C)C2)cc1` the figure was 4.61%; with `COCCN1CCN(CCS(=O)(=O)c2cccc(OC)c2)CC1`, 92.8%. Consider `CCn1c(=O)n(CCC(=O)N(C)Cc2ccc(C)o2)c2ccccc21`, for which the INHIBITION is recorded as 15.4%. With `COc1ccc(CCC(=O)N2CCCCC2Cn2cccn2)cc1F` (configuration not stated) the figure was -31.8%; with `Cc1cn(-c2ccccc2)nc1NS(=O)(=O)c1cc(C(=O)O)ccc1Cl`, 25.4%.

Take `CN(C)CC(=O)N1CCO[C@@H]2CC(COCc3ccncc3)C[C@H]21` (some centres not stated): the INHIBITION was determined as 11.3%. With `CCN(CC)Cc1nc2c(o1)CN(S(=O)(=O)c1cccs1)C2` the figure was 57.5%. With `CCOCCCn1c(NC(=O)c2ccnc(C)n2)nc2ccccc21`, the INHIBITION is reported as 25.4%. On to `CN(Cc1csc(-c2cccs2)n1)C(=O)CCn1ccccc1=O`, for which the INHIBITION is reported as -33%. With `Cc1cc(C(=O)N(C)CCCn2cccn2)nc(N)n1` the figure was 64.1%; with `CCNC(=O)CN1CCCC(c2ccc(C(=O)O)cc2)C1` (configuration not stated), 45%.

For `CNc1nc(CNC(=O)Nc2cccc(-c3ncc(C)o3)c2)cs1`, the INHIBITION is reported as 20.1%.

As for `Cc1nnsc1CN(C)C(=O)CN1CC2(CCNCC2)OC1=O`, the INHIBITION was found to be 51.8%. The value for `CC(C)c1nccn1C1CCCN(C(=O)C2=NN(C)C(=O)CC2)C1` (configuration not stated) was 14.4%; that for `CCc1ccc(NS(=O)(=O)c2cc3c(c(C(=O)O)c2)OCCO3)cc1` was 9.14%; that for `CC(C)Cc1noc(CN2CCCC2c2noc(C3CC3)n2)n1` (configuration not stated) was -31.5%. With `NC(=O)c1cccc(CCNC(=O)N2Cc3ccccc3C2)c1` the figure was 26.5%; with `Fc1ccc(Br)c(NCc2nnsc2Cl)c1`, 43.1%; with `CC(C)N1CCc2c(CNC(=O)c3nccn3C)cncc2C1`, 24%.

For `O=C(NCCO)Nc1c(F)cc(F)cc1-c1ccccc1`, the INHIBITION is listed as 33%. As to `O=C(NCc1cccnc1)[C@H]1CC[C@@H]2[C@@H](CCN2c2ncccn2)O1`, the INHIBITION came out at 74.2%.

Consider `CN(Cc1nc(-c2ccco2)no1)C1CCCN(c2cccnn2)C1` (configuration not stated), for which the INHIBITION is reported as 20.1%. `CCCc1nc(NCCOC)c2c(n1)c(C)nn2CC`: the INHIBITION is given as 17%.

In the case of `N#CC1(NC(=O)COC(=O)Cc2cc(Cl)c3c(c2)OCCO3)CCCC1`, the INHIBITION is listed as 38.9%.

With `CC(=O)c1cc2ncc(C(=O)NC3CCCCC3)cc2[nH]1`, the INHIBITION is -25.1%. With `COc1ccc(-c2cc(C3CCCCCN3S(C)(=O)=O)on2)cc1` (configuration not stated) the figure was 12.725%. With `O=C(NCc1cccnc1)[C@@H]1C[C@@H]2CCN(c3ncc(F)cn3)C[C@@H]2O1` the figure was -9.71%. With `COCCCC1CCCN(Cc2c(C)ccc3ncccc23)C1` (configuration not stated) the figure was 5.41%; with `O=S1(=O)CCN2C(=N1)Oc1ccc(S(=O)(=O)N3CCCC3)cc12`, 86.6%; with `CC(C)c1nc(C2CCCN2CCCc2nc3ccccc3o2)no1` (configuration not stated), 26.3%.

Take `CNc1cc2c(nn1)CCN(C(=O)c1cc(F)cc(F)c1)C2`: the INHIBITION was 17.7%.

On to `Cn1cc(CN2CCC3(CCN(c4cnn(C)c4)C3=O)C2)cn1` (configuration not stated), for which the INHIBITION is listed as 14.8%. As for `CCOc1ccccc1C(=O)Oc1cc(=O)n2cccc(C)c2n1`, the INHIBITION was determined as 4.35%. `Cc1noc(C(C)N(C)CC(=O)NCCc2ccc(Cl)cc2)n1` (configuration not stated): the INHIBITION is on record as -9.3%. In the case of `CN(CCCOc1ccccc1Cl)C(=O)CN1CCCCCC1=O`, the INHIBITION turned out to be 21.2%. On to `OCCN1CCN(Cc2coc(-c3ccc(Cl)cc3)n2)CC1`, for which the INHIBITION was determined as 11.6%.

With `O=C(CCc1cc2n(n1)CCNC2)NCCS(=O)(=O)N1CCCC1`, the INHIBITION came to -18.1%.

Regarding `Cc1nccn1C1CCCN(C(=O)c2ccc3nncn3c2)C1` (configuration not stated), the INHIBITION is reported as 40.2%. With `Cc1cc(C[S+]([O-])Cc2ccccc2F)no1` (configuration not stated) the figure was 40.7%. The value for `CCc1nc(N2CCCC(O)(CO)CC2)ncc1C` (configuration not stated) was -119%; that for `Cc1cc(=O)c2cc(F)ccc2n1CC(=O)O` was 71.3%. As for `CC(Nc1ncnc2c1NC(=O)CN2)c1ccc2c(c1)OCO2` (configuration not stated), the INHIBITION was 48.2%. In the case of `Cc1nc2c(NCC(C)N(C)c3ccccc3)ncnc2o1` (configuration not stated), the INHIBITION came out at 67.7%. The value for `Cc1nc(CN2CCc3ncnc(-c4ccsc4)c3CC2)cs1` was 60.2%; that for `COc1ccc(CCCNCc2c(C)nn(C)c2N(C)C)cc1OC` was 45.7%.

For the compound `CC1CN(C)CCN1C(=O)NCCCn1ccnc1` (configuration not stated), the INHIBITION was determined as 60.1%.

As for `CCN1N=C(C(=O)N2CCCC(c3noc(C)n3)C2)CCC1=O` (configuration not stated), the INHIBITION came to 34.1%. In the case of `CCOCCCNc1ncc(-c2onc(C)c2C)c(-c2ccco2)n1`, the INHIBITION was 27.465%. For the compound `Cc1ccc(CC(=O)N2CCc3nnc(N(C)C)cc3C2)s1`, the INHIBITION is reported as 12.85%. For the compound `O=S(=O)(c1ccccc1)N1CCOCC(Cc2cccnc2)C1` (configuration not stated), the INHIBITION amounted to 9.05%. Consider `O=C1CC(NCc2ccncc2)CN1Cc1cccc(F)c1` (configuration not stated), for which the INHIBITION was determined as 63.5%. For the compound `CC(C)CN1CCC2(C=C(C(=O)N(C)C)c3ccccc32)CC1`, the INHIBITION was 30.3%. On to `CCOCC(=O)Nc1ccc(-n2ccc(C(N)=O)n2)cc1`, for which the INHIBITION is 10.8%. The value for `CCCNc1cc(C(=O)N2CCOCC2)nc(C)n1` was 34.6%. `CC1CN(C)c2ccccc2N(C(=O)c2c[nH]c(C(C)C)n2)C1` (configuration not stated): the INHIBITION amounted to 29.6%. With `O=C(c1ccc(=O)[nH]c1)N1CCc2c(nc(-c3cccnc3)[nH]c2=O)C1` the figure was 61.8%. The value for `O=C1CC2(CCCCN2CC2CC2)CN1c1ccccc1` (configuration not stated) was -31.4%; that for `CC(=O)NCCNC(=O)CN1CCCC1Cn1nc(C)nc1C` (configuration not stated) was 1.56%; that for `Cc1noc(C2CCCCN2C(=O)NCc2ccco2)n1` (configuration not stated) was 26.4%. Turning to `Fc1ccccc1C(CNc1ccncn1)N1CCCC1` (configuration not stated), the INHIBITION is reported as 43.4%.

Consider `CC(C)(C)c1nc(CN2CCCC(Cn3cncn3)C2)cs1` (configuration not stated), for which the INHIBITION turned out to be 61.7%.
